The results in this text go back to ChEMBL document CHEMBL3988442, “University of Dundee, Small-Polar-MMV Screening Library” (2021).

The assay has as its target T1, Aspartate--tRNA(Asp/Asn) ligase (Mycobacterium tuberculosis (strain ATCC 25618 / H37Rv)) (UniProt P9WFW3).
T1 sequence (whole entry): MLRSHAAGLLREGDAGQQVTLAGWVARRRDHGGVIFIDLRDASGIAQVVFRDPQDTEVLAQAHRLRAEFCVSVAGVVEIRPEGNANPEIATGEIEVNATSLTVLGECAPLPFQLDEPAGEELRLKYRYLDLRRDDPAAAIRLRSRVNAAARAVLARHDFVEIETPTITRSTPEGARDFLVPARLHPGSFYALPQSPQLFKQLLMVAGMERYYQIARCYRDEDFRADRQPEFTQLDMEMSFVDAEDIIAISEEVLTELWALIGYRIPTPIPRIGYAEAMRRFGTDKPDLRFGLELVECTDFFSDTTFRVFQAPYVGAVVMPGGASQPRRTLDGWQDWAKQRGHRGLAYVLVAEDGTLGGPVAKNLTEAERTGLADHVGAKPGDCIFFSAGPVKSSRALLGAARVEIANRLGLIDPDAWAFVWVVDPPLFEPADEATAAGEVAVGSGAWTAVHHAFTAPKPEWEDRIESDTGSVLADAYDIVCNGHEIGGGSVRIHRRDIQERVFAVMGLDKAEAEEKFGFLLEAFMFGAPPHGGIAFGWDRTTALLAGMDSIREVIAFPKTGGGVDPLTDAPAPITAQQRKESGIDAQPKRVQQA
In words: Assay for Asp RNA synthetase-1 from Mycobacterium tuberculosis. The conditions noted are these: 30 µM. More on the design: scale not given: in the data most compounds retested in dose-response had high values. In kind it is functional.
As for `O=C(NCCC(=O)N1CCCCCC1)c1c(O)cc(F)cc1F`, the Percent Effect was -0.98%. As for `Cn1nnc2c1CCN(Cc1nccs1)C2COCc1ccccc1` (centres undefined), the Percent Effect worked out at 2.63%.

With `CN(CCCOc1ccc(F)cc1)Cc1nc2c(cnn2C)c(=O)[nH]1`, the Percent Effect was -4.83%. To `Cc1cc(-c2cnc(N3CCNC(=O)C3)nc2-c2ccc(C)o2)on1` belongs -1.93%; to `COc1ccccc1NC(=O)NCC(O)(c1ccccc1)C1CC1` (centres undefined), -6.53%. The result for `CN1CC[C@H](c2ccccc2)[C@@H]2[C@H]1CCCCN2C(=O)c1cnccn1` reads -3.68%; that for `CCN(C(=O)c1ccc(-n2ncc(C#N)c2N)cc1)C1CCCC1`, 6.53%; that for `O=C(CN1CCCC1Cn1cncn1)NCCOc1cccc(F)c1` (centres undefined), -0.983%. To `O=C(c1cnc(-c2ccco2)s1)N1CCCC1Cn1cccn1` (centres undefined) belongs -5.14%; to `Cc1nc(C2(NCC(=O)NCCc3cccs3)CCCC2)no1`, -3.06%; to `Cc1nc(N)cc(C2CN(C(=O)c3ccn(C)n3)CCO2)n1` (centres undefined), -1.09%. Consider `O=C(NCCCNC(=O)c1cccc(O)c1)NCc1ccccc1F`, for which the Percent Effect is -5.63%. The result for `Cc1cc(-c2nn(C)c(Cl)c2CN2CCOCC2CC(=O)O)no1` (centres undefined) reads -2.48%; that for `Cc1nn(C)c(C)c1C1CCCN1C(=O)c1ccc(NC2CC2)nc1` (centres undefined), 2.27%; that for `CC(C)NC(=O)N1CC[C@@H]2CN(Cc3ccccc3)S(=O)(=O)[C@@H]2CC1`, -3.29%. `Cc1ccc(S(=O)(=O)Nc2ccc(-n3cccc3C(=O)O)c(C)c2)s1`: the Percent Effect was 4.34%. Take `CN1CCC(C(=O)NCc2nncn2-c2ccccc2)CC1=O` (centres undefined): the Percent Effect was -4.57%. To `O=C(c1cccc(=O)[nH]1)N(Cc1ccsc1)CC1CCCO1` (centres undefined) belongs 0.0781%; to `O=C1C(NCc2nnc3n2CCCC3)CCCN1c1cccc(F)c1` (centres undefined), 0.344%.
